MRP resist rev: MRP-mediated drug resistance reversal | H69AR cells + 2 uM doxorubicin, CellTiter-Glo, 72 h | 85,000 compounds, 0.04% hits | AID 602 | differential viability (reversal), % at 10 µM;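 active means viability drop by adding the cancer drug above about 55%, with treated viability meeting a 40% cutoff, limit read from the data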;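 further: viability without doxorubicin minus viability with 2 µM doxorubicin for each compound; larger differential means the compound sensitizes cells more to doxorubicin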
MRP1 act: activates MRP-1. H69AR cells + doxorubicin, viability rescue, CellTiter-Glo. AID 799. viability increase, % at 10 µM. 140,000 compounds, 0.61% hits;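 active means viability gain under doxorubicin at or above a set limit, the compound median plus 3 SD, cut at about 4.7% in these data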;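 further: MRP-1 overexpressing cells given doxorubicin 25 µM after compound pretreatment; 18-22 h compound pretreatment then 72 h with doxorubicin before readout; 0% = doxorubicin-only wells and 100% = vehicle-treated cells without doxorubicin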
hDAT+cocaine: modulates human dopamine transporter uptake under cocaine; 110,000 compounds, 1.3% hits; B-score at 10 µM; AID 449768; LLC-PK1 hDAT cells, [14C]-dopamine uptake with cocaine IC80; actives deviate in either direction;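 active means Z score or B-score, a plate-position-corrected score, falls beyond the plate's 99.7% confidence bounds, in either direction; inactive means both scores lie inside the 99.7% bounds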;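 further: scored against the spread of the other compound wells on the same plate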
Target sequence (Q01959 whole entry, looked up): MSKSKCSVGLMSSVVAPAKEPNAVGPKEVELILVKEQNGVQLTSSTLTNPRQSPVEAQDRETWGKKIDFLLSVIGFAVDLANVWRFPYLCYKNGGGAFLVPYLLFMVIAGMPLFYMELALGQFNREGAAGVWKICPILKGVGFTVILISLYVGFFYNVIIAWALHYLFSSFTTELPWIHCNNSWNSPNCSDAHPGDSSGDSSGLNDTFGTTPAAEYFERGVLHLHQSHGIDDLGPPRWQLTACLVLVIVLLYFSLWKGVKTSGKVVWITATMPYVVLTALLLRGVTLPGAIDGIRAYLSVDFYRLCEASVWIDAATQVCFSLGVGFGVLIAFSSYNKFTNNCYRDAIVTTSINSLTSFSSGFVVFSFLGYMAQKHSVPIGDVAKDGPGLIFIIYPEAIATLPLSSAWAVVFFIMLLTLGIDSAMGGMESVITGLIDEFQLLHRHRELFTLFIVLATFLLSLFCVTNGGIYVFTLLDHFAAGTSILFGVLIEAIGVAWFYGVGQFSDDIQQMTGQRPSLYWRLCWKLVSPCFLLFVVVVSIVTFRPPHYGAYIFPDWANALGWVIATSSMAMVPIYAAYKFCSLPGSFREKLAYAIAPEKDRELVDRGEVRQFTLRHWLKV
* hit, by the source's call; x = no result shown. A selection: hits, their analogues and other compounds. The true share with any hit is near 1.5%.

SMILES	MRP resist rev	MRP1 act	hDAT+cocaine
Cc1nnc(NC(=O)c2ccccc2Br)s1	-4.6	6.0*	1.25
Clc1ccccc1C(c1ccccc1)(c1ccccc1)n1ccnc1	x	x	0.616
NC(=O)CSc1nnc(C2CC2)n1-c1ccccc1	-8.1	-0.3	-9.26*
NCC1CCC(C(=O)Oc2ccc(CCC(=O)O)cc2)CC1 (centres undefined)	x	x	0.174
O=C(CN(Cc1ccccc1)C(=O)c1cccc([N+](=O)[O-])c1)Nc1c(Cl)cc(Cl)cc1Cl	x	-3.1	x
Cc1ccc(S(=O)(=O)Cn2nnnc2C(c2ccccn2)N2CCN(c3ccccc3)CC2)cc1 (centres undefined)	x	0.3	-0.539
Cc1nc(=O)c(-c2ccccc2)c(C)n1-c1cccc(C(=O)O)c1	-3.6	6.0*	1.16
CCCCC1CC(CSC(=N)N)OC1=O (centres undefined)	5.0	1.7	0.665
Cn1c(C(=O)NCCN2CCN(Cc3ccccc3)CC2)cc2c(=O)n(C)c3ccccc3c21	-8.9	x	3.16*
O=c1oc2ccccc2cc1-c1csc(NN=C2CCCCC2)n1	x	-0.3	0.38
CN(Cc1cn(-c2ccccc2)nc1-c1ccc(Cl)cc1)C(=O)CCC(=O)O	x	-2.9	x
Cc1nn2c([nH]c(=O)c3ccccc32)c1C=O	0.1	-1.3	-0.152
O=C(O)C1=C[C@H](c2ccc(C(F)(F)F)cc2)C[C@H](OCCCCO)O1	x	x	-0.00773
CCc1cc2cc(C(=O)N3CCN(Cc4ccccc4)CC3)sc2s1	5.6	-0.3	2.6*
O=C(Nc1ccc(F)cc1)N1CCN(C/C=C/c2ccccc2)CC1	14.1	0.3	1.6
O=C1N/C(=N\N=C\c2cccs2)SC1Cc1ccc(Cl)cc1Cl (centres undefined)	x	-4.5	x
CCn1c(SCC(=O)N/N=C/c2ccc(OC)c(OC)c2)nc2ccccc21	x	-2.0	4.19*
CC1CCN(c2ccc(C(=O)NCc3ccco3)cc2[N+](=O)[O-])CC1	x	-2.0	x
Cc1onc(-c2ccccc2Cl)c1C(=O)Nc1nnc(-c2ccc(F)cc2)s1	x	1.5	2.72*
COc1ccc(OC)c(S(=O)(=O)NCc2csc(-c3ccccc3)n2)c1	x	-0.5	2.43*
Cc1ccnc(NS(=O)(=O)c2ccc(NC(=O)C3CCCCC3)cc2)n1	14.9	-0.7	0.401
CCC(C)c1ccc(NC(=O)CSc2nncn2N)cc1 (centres undefined)	-0.3	1.3	-1.04
COc1ccc(NC(=S)NNC(=O)Cn2nc(C(F)F)cc2C(F)F)cc1	x	-1.4	x
CC1CCCN(C(=O)CSCC(=O)N=c2sc3ccccc3n2C)C1 (centres undefined)	19.9	-0.3	2.69*
O=C(NNC(=O)c1cccc(S(=O)(=O)N2CCN(c3ccccc3)CC2)c1)c1ccc(Cl)cc1	x	10.2*	x
SMILES	MRP resist rev	MRP1 act	hDAT+cocaine
CCOC(=O)c1c(NC(=O)COC(=O)c2nc(Cl)ccc2Cl)sc2c1CCC2	x	-1.6	x
COC(=O)Nc1ccc(=O)n(Cc2c(Cl)cccc2Cl)c1	x	-1.9	-0.475
CC1=NN(C(=O)c2ccc(Cn3nc(C)c([N+](=O)[O-])c3C)cc2)C(O)(C(F)(F)F)C1 (centres undefined)	x	1.6	0.234
Cc1cc(C)c2cc(CN(CCO)C(=O)Nc3ccc(F)cc3)c(=O)[nH]c2c1	-14.0	0.0	-0.451
CC1=NN(C(=O)c2ccc(Cn3nc(C)c(Br)c3C)cc2)C(O)(C(F)(F)F)C1 (centres undefined)	x	5.2*	x
CC(NC(=O)Nc1ccc([N+](=O)[O-])cc1)C(c1cccs1)N1CCCC1 (centres undefined)	x	-3.6	x
O=C(c1ccc(Cl)c(S(=O)(=O)N2CCCCCC2)c1)N1CCN(c2ccccn2)CC1	x	-0.8	2.65*
Cc1ccc(NC(=O)C2C(=O)N(C)c3ccccc32)cc1 (centres undefined)	x	-1.0	x
COC(=O)C1=C(SC)N(c2ccccc2)C(c2ccccc2)CC1=O (centres undefined)	x	-3.0	x
Cc1cc(C)c(NS(=O)(=O)c2ccc3c(c2)NC(=O)CC(=O)N3)c(C)c1	x	0.1	x
CC1=C(C(=O)Nc2ccc(Cl)cc2)C2(CCCCC2)C(C(N)=O)C(=S)N1 (centres undefined)	x	-3.0	x
O=[N+]([O-])c1nn(-c2ccc3c(c2)OCCO3)n(O)c1=NCc1ccccc1Cl	x	-3.2	13.6*
COc1ccc(N2C(=O)CCC(C(=O)O)C2c2ccc(F)cc2)cc1 (centres undefined)	13.3	1.4	-1.03
CC(C)(C)[C@H]1C=C(C(=O)NCc2ccccc2)O[C@@H](OCCCCO)C1	x	x	0.402
Cn1c(Cn2c(=O)sc3ccccc32)nnc1SCC(=O)NC1CCCCC1	3.0	-1.4	-0.099
O=C(Nc1ccccc1C(=O)OCC(=O)c1c[nH]c2ccccc12)c1ccco1	x	-1.9	x
Cc1cc(N2CCN(C(c3ccccc3)c3ccccc3)CC2)n2ncnc2n1	0.5	-0.1	2.47
CC1CN=C(N(Cc2ccccc2)C(=O)Nc2ccccc2)S1 (centres undefined)	-4.7	-0.9	-0.663
CCC(C)N(C)C(=O)c1cc2ccccc2c(-c2ccccc2Cl)n1 (centres undefined)	x	x	0.327
CCC1=C(OC(=O)N(CC)CC)N2C(=O)OC(=NCCc3c[nH]c4ccccc34)[C@]2(C)[C@H]2C1=CC[C@H]1C(=O)N(CC(=O)OC)C(=O)[C@H]12	x	x	2.07
CC(C)(C)CN1C(N)=NC[C@@H]1Cc1ccccc1	x	x	-2.68*
O=C(/C=C/NNC(=O)c1ccccc1)c1ccc(Br)cc1	-28.0	6.0*	0.318
O=C(CCn1c(=O)oc2ccccc21)N1CCN(c2ccccc2Cl)CC1	-26.9	-3.6	3.45*
O=C(COc1ccc2ccccc2c1)Nc1cccc2cccnc12	6.1	-0.6	-7.56*
CN1/C(=C\C(=O)COC(=O)Cn2nnc(-c3ccccc3)n2)C(C)(C)c2ccccc21	14.5	-1.6	-0.373
SMILES	MRP resist rev	MRP1 act	hDAT+cocaine
CC(NC(=S)Nc1c(Br)cccc1OC(F)F)C(C)(C)C (centres undefined)	x	-3.7	x
COc1ccc(CN2C(=O)[C@H]3Cc4c([nH]c5ccccc45)C(C)(C)N3C2=O)cc1	x	x	0.052
COC(=O)C(Cc1ccc(OC(=O)c2ccccc2Cl)cc1)N1Cc2ccccc2C1=O (centres undefined)	x	-0.5	1.14
COc1ccc(NC(=O)N(CCO)Cc2cc3c(C)cc(C)cc3[nH]c2=O)cc1	-15.6	-0.9	2.88*
COc1ccc(CC(=O)O/N=C(\N)Cc2cccc3ccccc23)cc1OC	x	-1.8	x
Cc1nn(C)c(C)c1S(=O)(=O)N1CCC(C(=O)NC2CCCCCC2)CC1	15.3	-0.7	-2.65*
COc1ccccc1N1CCN(C(c2cccs2)C(C)NS(=O)(=O)c2ccccc2)CC1 (centres undefined)	0.7	-0.4	0.331
CC(=O)Nc1ccc(-c2nc3c(C)cccc3[nH]2)cc1	-4.8	-1.5	-8.11*
COc1cc2c(cc1NC(=O)CCCN1C(=O)CCC1=O)oc1ccccc12	0.1	-0.2	2.73*
COc1ccc(CCNC(=O)CCC(=O)Nc2nnc(C(C)C)s2)cc1OC	x	0.5	x
CCc1ccc(-c2csc(NC(=O)Oc3ccccc3)n2)cc1	x	12.9*	x
CC1CCC(NC(=O)c2ccc(/C=C3\Oc4ccccc4N(C)C3=O)cc2)CC1 (centres undefined)	x	-3.4	x
Cc1ccc(CCc2nnc(SCC(=O)Nc3cccc(Cl)c3)n2-c2ccccc2)o1	x	-3.4	x
COc1ccc(C(=O)CC(Nc2ccc([N+](=O)[O-])cc2)c2ccc(Cl)cc2)cc1 (centres undefined)	x	-2.0	-0.469
CCc1ccc(NC(=O)COC(=O)C2(c3ccc(Cl)cc3)CCCC2)cc1	x	-2.6	x

Source: PubChem
